Source: PubChem BioAssay AID624325 (Sanford-Burnham Center for Chemical Genomics, 2012)
Out of some 2,300 compounds screened, about 1,000 (43%) were called active.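 The calls were made as follows: active = compounds inhibiting the enzyme by at least 50% at 15 µM in any one of the replicates; inactive = the rest.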 So high a share suggests a set chosen from earlier hits. A selection follows.

Target: Fatty acid synthase (Homo sapiens) (UniProt P49327)
Assay: FAS thioesterase domain inhibitors, confirmation, biochemical, fluorescence intensity, single concentration (AID 624325);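 also: 0% = enzyme with DMSO only and 100% = wells lacking enzyme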
Conditions: recombinant FAS-TE, OMFH fluorogenic substrate, at 15 µM, active compounds read high

Fatty acid synthase (Homo sapiens), sequence (P49327 whole entry, looked up, the tested form may be a part): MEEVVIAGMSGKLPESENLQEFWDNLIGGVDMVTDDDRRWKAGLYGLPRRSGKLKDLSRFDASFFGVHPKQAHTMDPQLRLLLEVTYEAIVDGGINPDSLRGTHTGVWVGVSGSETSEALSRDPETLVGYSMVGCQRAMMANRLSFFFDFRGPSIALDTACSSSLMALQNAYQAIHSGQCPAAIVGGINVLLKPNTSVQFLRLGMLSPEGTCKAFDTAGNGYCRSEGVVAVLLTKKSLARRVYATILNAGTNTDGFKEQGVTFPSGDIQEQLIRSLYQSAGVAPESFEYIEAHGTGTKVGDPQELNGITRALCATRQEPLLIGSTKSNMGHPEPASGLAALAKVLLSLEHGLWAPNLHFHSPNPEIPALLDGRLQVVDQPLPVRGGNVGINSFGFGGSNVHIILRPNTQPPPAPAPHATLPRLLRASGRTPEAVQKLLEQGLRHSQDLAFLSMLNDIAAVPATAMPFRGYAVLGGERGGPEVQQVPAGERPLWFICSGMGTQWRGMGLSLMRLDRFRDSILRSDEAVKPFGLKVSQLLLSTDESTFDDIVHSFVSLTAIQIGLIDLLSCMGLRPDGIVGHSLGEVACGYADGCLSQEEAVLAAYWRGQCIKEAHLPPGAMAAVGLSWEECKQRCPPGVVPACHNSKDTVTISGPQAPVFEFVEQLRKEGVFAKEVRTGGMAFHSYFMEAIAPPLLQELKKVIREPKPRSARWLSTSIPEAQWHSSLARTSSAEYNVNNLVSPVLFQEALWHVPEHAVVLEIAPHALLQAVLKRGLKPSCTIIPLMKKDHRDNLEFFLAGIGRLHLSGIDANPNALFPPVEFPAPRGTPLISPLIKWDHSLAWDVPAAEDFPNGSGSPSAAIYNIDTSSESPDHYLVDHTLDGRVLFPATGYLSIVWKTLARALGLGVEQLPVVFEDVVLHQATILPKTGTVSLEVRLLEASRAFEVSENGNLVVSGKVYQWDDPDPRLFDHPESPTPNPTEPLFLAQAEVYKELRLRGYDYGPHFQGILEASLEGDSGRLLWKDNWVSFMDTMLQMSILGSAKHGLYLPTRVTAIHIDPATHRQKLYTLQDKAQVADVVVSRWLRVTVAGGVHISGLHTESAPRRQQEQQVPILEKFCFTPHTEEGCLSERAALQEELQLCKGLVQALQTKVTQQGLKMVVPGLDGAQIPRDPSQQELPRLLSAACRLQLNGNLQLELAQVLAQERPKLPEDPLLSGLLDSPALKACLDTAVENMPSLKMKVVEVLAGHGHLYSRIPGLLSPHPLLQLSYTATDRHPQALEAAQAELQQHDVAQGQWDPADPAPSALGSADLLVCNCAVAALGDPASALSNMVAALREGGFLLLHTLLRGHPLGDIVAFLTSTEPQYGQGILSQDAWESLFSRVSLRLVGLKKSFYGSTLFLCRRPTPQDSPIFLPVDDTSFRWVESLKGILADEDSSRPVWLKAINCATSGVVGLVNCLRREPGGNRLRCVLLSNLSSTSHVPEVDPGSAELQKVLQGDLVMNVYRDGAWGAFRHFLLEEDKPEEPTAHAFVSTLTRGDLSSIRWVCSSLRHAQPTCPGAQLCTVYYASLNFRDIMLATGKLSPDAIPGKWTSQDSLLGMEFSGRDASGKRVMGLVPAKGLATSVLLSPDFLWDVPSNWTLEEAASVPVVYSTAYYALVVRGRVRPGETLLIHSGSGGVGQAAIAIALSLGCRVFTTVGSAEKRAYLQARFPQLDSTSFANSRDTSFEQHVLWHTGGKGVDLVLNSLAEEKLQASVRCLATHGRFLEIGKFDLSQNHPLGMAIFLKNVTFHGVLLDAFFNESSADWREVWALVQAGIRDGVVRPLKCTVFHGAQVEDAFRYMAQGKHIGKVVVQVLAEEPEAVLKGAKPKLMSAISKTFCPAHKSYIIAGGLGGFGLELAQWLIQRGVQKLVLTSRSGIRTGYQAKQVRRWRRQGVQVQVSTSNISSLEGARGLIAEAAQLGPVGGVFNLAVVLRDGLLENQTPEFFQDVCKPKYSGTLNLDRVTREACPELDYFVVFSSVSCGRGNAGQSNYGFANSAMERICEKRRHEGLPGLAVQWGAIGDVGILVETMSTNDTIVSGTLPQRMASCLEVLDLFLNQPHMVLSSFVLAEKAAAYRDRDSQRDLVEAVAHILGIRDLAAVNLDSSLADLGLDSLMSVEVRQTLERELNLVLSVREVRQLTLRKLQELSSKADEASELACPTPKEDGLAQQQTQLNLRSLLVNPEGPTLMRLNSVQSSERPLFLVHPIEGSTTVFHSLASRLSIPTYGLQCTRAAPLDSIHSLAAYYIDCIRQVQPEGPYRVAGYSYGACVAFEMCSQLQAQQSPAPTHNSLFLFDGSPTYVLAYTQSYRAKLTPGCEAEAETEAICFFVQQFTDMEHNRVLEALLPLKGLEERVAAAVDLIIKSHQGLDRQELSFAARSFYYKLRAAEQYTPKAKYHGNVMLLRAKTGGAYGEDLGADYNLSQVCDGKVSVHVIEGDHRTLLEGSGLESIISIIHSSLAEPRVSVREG

inhibition, inactive:
O=S(=O)(c1ccc(F)cc1)n1ccc(-c2cnc(-c3ccccc3)s2)n1 14.5%, Cc1ccc(C)c(NC(=O)CSc2nc3c(oc4ccccc43)c(=O)n2-c2ccccc2)c1 31.1%, O=C(Nc1ccc(N2C(=O)c3cccc4cccc(c34)C2=O)cc1)c1ccc(N2CCCCC2)c([N+](=O)[O-])c1 10.5%, O=C(Nc1cccc(S(=O)(=O)Nc2ccc(Cl)cc2)c1)c1ccc2c(c1)OCCO2 37.6%, CCCCCCCCCCCCN1[C@@H](CC(C)=O)c2cc(F)cc(F)c2S1(=O)=O 9.68%, O=C(Cc1ccc(Cl)c(Cl)c1)Nc1ccc(SC(F)F)cc1 37.6%, O=C(Nc1ccc2ccccc2c1)/C(=C/c1cccc(Br)c1)NC(=O)c1ccco1 27.6%, COc1ccccc1C1CC(=O)n2c(nc(-c3ccccc3)c2-c2ccccc2)S1 (configuration not stated) 0.79%, Cc1ccc(N2C(=O)C3N=NN(CC(=O)N4N=C(c5cccc6ccccc56)CC4c4ccccc4)C3C2=O)cc1 (configuration not stated) 10.8%, COc1cc(S(=O)(=O)N2CCOCC2)ccc1NC(=O)COc1ccc(N(C)S(=O)(=O)c2ccc(C)cc2)cc1 7.91%, COc1ccc([N+](=O)[O-])cc1NC(=O)CC1SC(=Nc2cccc(C)c2C)N(/N=C(\C)c2ccc(C)cc2)C1=O (configuration not stated) 25.8%, COc1ccc(NS(=O)(=O)c2cc(NC(=O)c3ccc(S(=O)(=O)N(C)C)cc3)ccc2N2CCOCC2)cc1 9.83%, Cc1cccc(N2C(=O)N3[C@H](c4ccc(F)cc4)[C@@H]4C(=O)N(C5CCCCC5)C(=O)[C@@H]4[C@]3(Cc3ccccc3)C2=O)c1 10.1%, Cc1cccc([C@@H]2[C@@H]3C(=O)N(Cc4ccccc4)C(=O)[C@@H]3[C@]3(Cc4ccc(Cl)cc4)C(=O)N(c4cccc(Cl)c4)C(=O)N23)c1 11.9%, CCCN1Cc2cccc(C(=O)Nc3ccc(S(=O)(=O)N4CCCCCC4)cc3)c2C1=O 0.41%, COc1ccc(C2Nc3ccccc3C(=O)N2c2ccc(Cl)cc2)cc1Cn1cc([N+](=O)[O-])cn1 (configuration not stated) 41.9%, O=C(Nc1ccc(C2CC2(Cl)Cl)cc1)c1cccc([N+](=O)[O-])c1 (configuration not stated) 19.8%, CCN1C(=O)[C@H]2[C@@H](c3ccc(-c4ccc(F)cc4)cc3)N[C@@](Cc3ccccc3)(C(=O)OC)[C@H]2C1=O 43.4%, O=C(C[C@H]1C[C@H](C(=O)N2CCOCC2)[C@@]2(CCC3CCCC3)c3[nH]c4ccc(Cl)cc4c3CCN2C1=O)NCc1ccco1 27.4%, COc1ccc2c(c1)[C@H]1[C@H](CO2)[C@H](c2ccccc2)[C@]2(C)C(=O)Nc3cc(F)c(F)cc3C(=O)N12 34%

inhibition, active:
Cc1nc2c(OCc3ccc(Cl)cc3Cl)cccn2c1N(C)CC1CC1 50%, Fc1ccc(-n2c(Cc3ccccc3)nnc2SCc2nc(-c3ccc(Cl)cc3)no2)cc1 51.8%, Cc1ccc(C(=O)N/C(=C\c2cn(S(=O)(=O)N(C)C)c3ccccc23)C(=O)N2CCCC2)cc1 88.2%, O=C(c1ccc(Cl)c([N+](=O)[O-])c1)N1CCN(c2ccccc2)CC1 58.3%, CCOc1cc(/C=C(/C#N)c2ccc(Cl)cc2)cc(Cl)c1OCC(=O)O 63%, Cc1ccc(NC(=O)c2nc[nH]c2C(=O)N[C@@H](CCCCNC(=O)OC(C)(C)C)C(=O)OC(C)(C)C)cc1 83.9%, Cc1cccc(CS(=O)(=O)c2ncc(Cl)c(C(=O)Nc3ccc(F)cc3)n2)c1 53.2%, COc1ccc([N+](=O)[O-])cc1NC(=O)COC(=O)/C=C/c1ccco1 70.8%, O=C(NCc1ccc2c(c1)OCO2)c1cc([N+](=O)[O-])ccc1N1CCOCC1 54%, Cc1cccc(NC(=O)c2cc([N+](=O)[O-])ccc2N2CCN(C)CC2)c1 54%, Cc1noc(C)c1NC(=O)Nc1cccc2c1O[C@H](CN(C)C(=O)Nc1ccccc1)[C@@H](C)CN([C@H](C)CO)C2=O 61.3%, CCCCCOC(=O)c1ccc(N2C(=O)C3C4C=CC(C4)C3C2=O)cc1 (configuration not stated) 51.4%, COc1ccc(CNC(=O)C[C@H]2C[C@H](C(=O)N3CCOCC3)[C@@]3(CCC4CCCC4)c4[nH]c5ccc(Cl)cc5c4CCN3C2=O)cc1OC 83.3%, Cc1cc(C(=O)N/N=C/c2cc([N+](=O)[O-])cc(C)c2O)n[nH]1 72.6%, O=C(Nc1nnc(SCc2ccccc2Cl)s1)c1cccc([N+](=O)[O-])c1 51.7%, O=C(COC(=O)c1cc([N+](=O)[O-])ccc1NCc1ccccc1)NC1CCCCC1 37.6%, O=C(/C=C/c1cccc([N+](=O)[O-])c1)NCCSCc1ccco1 73.2%, O=c1ccc2c(-c3ccccc3S(=O)(=O)O)c3ccc(O)c(O)c3oc-2c1O 56.1%, COc1ccc(-c2csc3nc(-c4ccccc4F)oc(=O)c23)cc1OC 57.9%, C[C@@]12C(=O)N(c3cccc(Br)c3)C(=O)N1[C@H](c1ccc(Cl)cc1)[C@@H]1C(=O)N(C3CCCCC3)C(=O)[C@@H]12 54%, CC(C=Cc1ccccc1)=NNS(=O)(=O)c1ccc([N+](=O)[O-])cc1 71.2%, CCN(C(=O)CSc1ncnc2c1cnn2-c1ccccc1)C1CCS(=O)(=O)C1 (configuration not stated) 69.8%, C#CCN(C[C@H]1[C@H](OC(=O)NC2CCCC2)[C@H](OC(=O)NC2CCCC2)C[C@H]2C(=O)N(c3ccccc3)C(=O)[C@@H]12)S(=O)(=O)c1ccc(C)cc1 48.3%, COc1ccc(C2=NN(C(=O)CSc3nc(=O)n4ccc(C)cc4n3)C(c3ccc(C)cc3)C2)cc1 (configuration not stated) 46%, O=C(Oc1cccc(N2C(=O)C3C4c5ccccc5C(c5ccccc54)C3C2=O)c1)c1ccco1 (configuration not stated) 36.3%, CNC(=O)/C(=C\C=C\c1ccccc1)NC(=O)c1ccc([N+](=O)[O-])cc1 91.7%, COc1ccc([N+](=O)[O-])cc1N(CC(O)Cn1nnc2ccccc21)S(=O)(=O)c1ccc(C)cc1 (configuration not stated) 65.3%
